Screens deposited in PubChem BioAssay by National Center for Advancing Translational Sciences (NCATS).
Rows were chosen to be rich in hits. Some 3.6% of all compounds tested hit in one or more screens of this group.
D1 PAM = human D1 dopamine receptor positive modulation | P21728 | HEK293 TREx D1 cells, calcium flux, dopamine EC20 potentiation | potentiation, % at 10 µM | actives 0.036% (n = 360,000) | AID 504651; in the data active means potentiation above about 30%; further: 0% is about no effect
D1 antagonist = antagonists of human D1 dopamine receptor; P21728; HEK293 TREx D1 cells, calcium flux, dopamine EC80; active compounds read low; activity change, negative = inhibition, % at 10 µM; actives 3.2% (n = 360,000); in the data active means activity change below about -30%; further: on the % scale 0 is the no-effect control and ±100 the full control effect
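Tetracycline-induced HEK293 Trex D1 cells, force-coupled to calcium, dye-loaded; compounds added and read 180 s, then EC80 dopamine added and calcium flux tracked kinetically another 180 s.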
TRHR agonist = TRH receptor (human) agonism; TRHR cells, calcium flux fluo-8, FDSS agonist mode; actives 0.18% (n = 360,000); activation, % at 2 µM; P34981; further: 0% is about no effect
Target sequence (P34981 whole entry, looked up): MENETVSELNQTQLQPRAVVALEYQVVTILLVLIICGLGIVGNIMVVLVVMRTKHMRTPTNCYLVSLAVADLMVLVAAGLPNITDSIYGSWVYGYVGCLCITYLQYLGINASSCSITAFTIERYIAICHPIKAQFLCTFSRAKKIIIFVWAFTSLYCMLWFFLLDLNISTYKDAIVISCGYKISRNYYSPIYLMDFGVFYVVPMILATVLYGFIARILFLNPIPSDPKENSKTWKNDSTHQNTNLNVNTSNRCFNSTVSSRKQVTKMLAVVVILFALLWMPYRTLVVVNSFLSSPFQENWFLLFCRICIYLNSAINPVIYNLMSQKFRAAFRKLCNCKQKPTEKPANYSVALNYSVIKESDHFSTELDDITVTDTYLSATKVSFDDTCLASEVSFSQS
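Steps: seed TRHR cells overnight; add fluo-8 no-wash Ca dye, RT 30 min–1.5 h; record 10 s baseline; pin-transfer compounds; monitor fluorescence 1 cycle/s for the agonist window. Calcium increases flag candidate agonists.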
LDHA inh = blocks human lactate dehydrogenase A | P00338 | purified LDHA, NADH/diaphorase-resazurin fluorescence; active compounds read low | activity change, % (values are at about 110 or 230 µM) | actives 0.15% (n = 480,000); in the data active means activity change below about -30%;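 further: plate controls were DMSO wells for no effect and wells without enzyme for full effect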
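Resorufin fluorescence (ex540/em590), read at 0 and 20 min after diaphorase/resazurin addition, reports the NADH left after a 5 min room-temperature reaction of 2 nM human LDH5 with 0.06 mM NADH and 0.2 mM pyruvate.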
TRHR PAM = TRH receptor (human) allosteric enhancement; actives 0.66% (n = 360,000); TRHR cells, fluo-8 calcium fluorescence, EC20 TRH enhancement; enhancement, % at 2 µM; P34981; in the data active means enhancement above about 30%; further: 0% is about no effect
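TRHR-expressing cells loaded with fluo-8 calcium dye were read kinetically (ex 480/em 530) during compound addition, then stimulated with an EC20 of TRH (10 nM final). Enhancement of the Gq-mediated intracellular calcium response was scored.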
D1 agonist = human D1 receptor agonism. P21728. HEK293 T-REx D1 cells, calcium flux, agonist mode. activation, % at 2 µM. actives 1% (n = 360,000). AID 504660; further: 0% is about no effect
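Inducible HEK293 T-REx D1 cells, force-coupled to calcium signalling, were plated at 4000 cells/well with tetracycline and held overnight at 30 C. After no-wash calcium dye loading, compound-evoked calcium rise over 180 s flagged agonists.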
* = called active by the depositor. Unless noted, no stated cut-off is given here; in the data, active means activation above about 30%; inactive means the rest.

Cc1cccc(-n2c(C)cc(/C=C3\NC(=O)NC3=O)c2C)c1 was read as D1 PAM -8.1, D1 antagonist -40.4*, TRHR agonist -0.4, LDHA inh -2.6, TRHR PAM 8.4 and D1 agonist -0.5.
`NC(=O)NC(=O)C(c1ccccc1)N1CCN(S(=O)(=O)Cc2ccccc2)CC1` (stereo not drawn) gave D1 antagonist -31.4*, TRHR agonist -0.3, LDHA inh -11.5, TRHR PAM -1.7 and D1 agonist 6.6.
`O=C(OCC(=O)c1c[nH]c2ccccc12)c1ccc([N+](=O)[O-])cc1Cl` gave LDHA inh 3.1.
COc1ccc(CC2(C)OC(c3ccccc3)=NN2C(C)=O)cc1 (stereo not drawn) was read as D1 PAM -3.6, D1 antagonist -42.5*, TRHR agonist 0.0, LDHA inh -13.1, TRHR PAM -11.7 and D1 agonist 1.6.
For C[C@@H](NC(=O)c1[nH]cnc1C(=O)Nc1ccccc1)c1ccccc1 the results were D1 PAM 1.8, TRHR agonist 0.8, LDHA inh -0.6, TRHR PAM 35.8* and D1 agonist -2.4.
Screening CCc1c(C)nc2nc(SCc3ccccc3Cl)[nH]n2c1=O returned D1 PAM -8.8, D1 antagonist -43.3*, TRHR agonist 0.0, LDHA inh -3.4, TRHR PAM 6.6 and D1 agonist 7.3.
Nc1nc2ccc(N3CCOCC3)cc2s1 was read as D1 PAM -3.0, D1 antagonist -33.8*, TRHR agonist -0.3, LDHA inh 7.5, TRHR PAM 0.8 and D1 agonist 1.4.
`CC(=O)c1cn(CC(=O)NCC2(CC(=O)O)CCCCC2)c2ccccc12` gave LDHA inh -22.0.
For Cc1cc(C)c(C(=O)C(C)Oc2cccc(C#N)c2)cc1C (stereo not drawn) the results were LDHA inh 3.9.
`Cc1c(O)c(S(=O)c2ccccc2)c(=O)n(-c2ccccc2)c1-c1ccccc1` (stereo not drawn) gave D1 PAM -2.4, D1 antagonist 0.5, TRHR agonist 0.8, LDHA inh -1.7, TRHR PAM 31.9* and D1 agonist 3.7.
For O=C(Oc1ccc(-c2nnco2)cc1)c1ccc(Br)o1 the results were D1 PAM -2.6, D1 antagonist 9.1, TRHR agonist -0.5, LDHA inh -3.2, TRHR PAM -2.1 and D1 agonist 8.5.
For Cc1ccc(C)c(NC(=S)NC2CC3CCC(C2)N3Cc2ccco2)c1 (stereo not drawn) the results were D1 PAM -2.5, D1 antagonist -5.4, TRHR agonist -0.9, LDHA inh -13.0, TRHR PAM 6.4 and D1 agonist 21.3.
COc1ccc(C(=O)NCC(=O)OCC(=O)NCc2ccc3c(c2)OCO3)cc1 was read as LDHA inh -6.3.
Screening CC(=O)Nc1cc[n+](CC(=O)c2ccc(Cl)cc2)cc1 returned D1 PAM 0.7, D1 antagonist -32.6*, TRHR agonist 0.7, LDHA inh 0.5, TRHR PAM 0.9 and D1 agonist 1.8.
For CC1Sc2ccc(S(=O)(=O)N3CCC(C(=O)NCC(C)c4ccccc4)CC3)cc2NC1=O (stereo not drawn) the results were D1 PAM -21.9, D1 antagonist -76.1*, TRHR agonist 0.0, LDHA inh -2.6, TRHR PAM -8.3 and D1 agonist 2.3.
`Cc1[nH]n(-c2ccccc2)c(=O)c1N=Nc1cccc(C(=O)O)c1` gave D1 PAM 2.9, D1 antagonist -36.6*, TRHR agonist 0.6, LDHA inh -2.8, TRHR PAM 1.1 and D1 agonist 0.7.
`Cc1oc(-c2ccccc2)nc1C(=O)N(C)Cc1ccc(Br)cc1` gave LDHA inh 9.5.
`CCCCNC(=O)N1CCN(C(=O)Cc2c[nH]c3ccccc23)CC1` gave LDHA inh -10.6.
For COc1ccc(S(=O)(=O)N2CCC(C(=O)NCc3cccnc3)CC2)cc1C the results were D1 PAM -1.4, D1 antagonist -6.2, TRHR agonist -0.4, LDHA inh -6.9, TRHR PAM 26.7 and D1 agonist 0.0.
Screening O=C(Nc1ccc(N2CCN(Cc3ccccc3)CC2)cc1)c1cnc2ccccc2n1 returned LDHA inh 5.6.
Screening Cc1cccc(OCC(=O)NC2CCc3ccccc32)c1C (stereo not drawn) returned LDHA inh -6.1.
`CCCCCn1nc(C(=O)NCc2cccs2)c2ccccc2c1=O` gave LDHA inh -2.1.
O=C(NCc1cccc(Br)c1)C1CCN(CC(F)(F)F)CC1 was read as LDHA inh 3.3.
`O=C(CNc1ccc2c(c1)OCO2)N/N=C\c1cn(Cc2ccc(F)cc2)c2ccccc12` gave D1 PAM -4.3, D1 antagonist -40.8*, TRHR agonist -1.9, TRHR PAM 3.2 and D1 agonist 3.3.
For Cc1ccccc1OCC(=O)Nc1ccc2[nH]c(=O)sc2c1 the results were D1 PAM -4.5, D1 antagonist -48.6*, TRHR agonist 0.2, LDHA inh 1.1, TRHR PAM -3.9 and D1 agonist 14.3.
Cc1nc2ccc(NC(=O)c3ccc(Cl)c([N+](=O)[O-])c3)cc2s1 was read as D1 PAM 1.5, D1 antagonist -2.3, TRHR agonist 0.2, LDHA inh -4.7, TRHR PAM -9.9 and D1 agonist -0.3.
Screening CN(C)c1ccc(C(=O)/C=C/c2cccs2)cc1 returned LDHA inh 4.7.
For Cc1ccc(CNS(=O)(=O)c2ccc3c(c2)OCCO3)cc1 the results were D1 PAM -5.9, D1 antagonist -5.9, TRHR agonist -0.4, LDHA inh -8.2, TRHR PAM -7.5 and D1 agonist 9.8.
CN(C)CCOc1ccc2c(c1)Sc1ccccc1CC2=O was read as D1 PAM -11.7, D1 antagonist -30.3*, TRHR agonist 1.4, LDHA inh -0.3, TRHR PAM -4.5 and D1 agonist 10.5.
O=C(O)c1ccc(NS(=O)(=O)c2ccc(Cl)c(C(=O)Nc3ccccc3)c2)cc1 was read as D1 PAM 1.4, D1 antagonist -0.6, TRHR agonist 0.3, LDHA inh -5.0, TRHR PAM 25.2 and D1 agonist -2.5.
For COc1cccc(-c2ccc(NC(=O)C3CCCN(Cc4cnn(C)c4C)C3)cc2)c1 (stereo not drawn) the results were D1 PAM -5.3, D1 antagonist 2.8, TRHR agonist 1.1, LDHA inh -1.7, TRHR PAM -1.9 and D1 agonist 19.3.
